From PubChem BioAssay
HttQ103 aggreg = qHTS Multiplex Assay to Identify Dual Action Probes in a Cell Model of Huntington: Aggregate Formation (GFP). hit rate 1.1% among 220,000. Potency, µM (top dose mostly 46.1 µM), for inactives: at the highest dose activity change, negative = inhibition, usual class: inhibitors. PC12 HttQ103-GFP aggregates, Acumen cytometry, 40 h. AID 1688, 2009; also: potency is read from the fitted curve at half-maximal effect; % is scaled to controls: 0 for no effect and ±100 for the full control effect; nearly all actives have a fitted effect of over 60% in size
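Huntingtin Q103 exon 1–GFP aggregates in induced PC12 cells (100 nM tebufenozide) were quantified by cytometry from lysates, with compounds dosed in titration.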
IMPase cell inh = qHTS Assay for Identifying the Cell-Membrane Permeable IMPase Inhibitors | CHO-M1 cells, IP1 accumulation, HTRF TR-FRET ratio | 120,000 tested, under 10 active | inhibition (IP1 accumulation), % at 46.1 µM | AID 901, 2007 | Inositol monophosphatase 1 (Rattus norvegicus), P97697; active = well fitted curve in the direction sought with a large enough effect in the signal ratio, not every such curve was filed as active; inconclusive = small, poorly fitted or top-dose-only effect, or a change in a side signal; inactive = no such curve, though single readings can be large or run the other way; the % refers to the signal ratio;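 also: cells stimulated with carbachol in lithium chloride buffer; plate controls were DMSO basal wells for no effect and reference inhibitor wells for full effect; higher means more IMPase inhibition seen as more IP1 and lower FRET ratio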
Target sequence (P97697 whole entry, looked up): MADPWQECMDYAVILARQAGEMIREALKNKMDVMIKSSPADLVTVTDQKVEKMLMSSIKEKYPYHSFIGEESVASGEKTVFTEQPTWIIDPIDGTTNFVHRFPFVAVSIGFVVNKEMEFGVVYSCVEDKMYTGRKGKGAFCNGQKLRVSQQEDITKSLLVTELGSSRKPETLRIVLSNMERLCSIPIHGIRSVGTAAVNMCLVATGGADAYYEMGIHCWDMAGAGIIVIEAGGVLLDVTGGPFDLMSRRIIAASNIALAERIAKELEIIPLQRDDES
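In this qHTS, compounds (final up to 46 uM) act on CHO-M1 cells that are then activated through the M1 receptor with carbachol, in pH 7.4 buffer containing 50 mM LiCl, for 30 min. IP1 accumulation is quantified by the IP-One immunoassay.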
ALOX12 inhib = qHTS Assay for Inhibitors of 12-hLO (12-human lipoxygenase); hit rate 0.12% among 150,000; Potency, µM (highest dose often 57.1 µM), without a hit: top-dose activity change, negative = inhibition, hits mostly inhibitors; purified 12-hLO, xylenol orange hydroperoxide absorbance; also: potency is read from the fitted curve at half-maximal effect; % is scaled to controls: 0 for no effect and ±100 for the full control effect; nearly all actives have a fitted effect of over 55% in size
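Hydroperoxide formation by human 12-lipoxygenase from 40 uM arachidonic acid was followed colorimetrically via ferric-xylenol orange complex, using the 573/405 nm absorbance ratio. Enzyme concentration was 150 nM, with 30 min reaction at room temperature.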
NPSR antag = qHTS Assay for Antagonists of the Neuropeptide S Receptor: cAMP Signal Transduction; Q6W5P4; CHO-NPSR cells, cAMP TR-FRET, antagonist mode; Potency, µM (series often up to 38.3 µM), inactives show at the highest dose activity change, negative = inhibition, most hits filed as inhibitors; hit rate 1% among 220,000; AID 1461, 2008; also: potency is read from the fitted curve at half-maximal effect; % is scaled to controls: 0 for no effect and ±100 for the full control effect; nearly all actives have a fitted effect of over 50% in size
Target sequence (Q6W5P4 whole entry, looked up): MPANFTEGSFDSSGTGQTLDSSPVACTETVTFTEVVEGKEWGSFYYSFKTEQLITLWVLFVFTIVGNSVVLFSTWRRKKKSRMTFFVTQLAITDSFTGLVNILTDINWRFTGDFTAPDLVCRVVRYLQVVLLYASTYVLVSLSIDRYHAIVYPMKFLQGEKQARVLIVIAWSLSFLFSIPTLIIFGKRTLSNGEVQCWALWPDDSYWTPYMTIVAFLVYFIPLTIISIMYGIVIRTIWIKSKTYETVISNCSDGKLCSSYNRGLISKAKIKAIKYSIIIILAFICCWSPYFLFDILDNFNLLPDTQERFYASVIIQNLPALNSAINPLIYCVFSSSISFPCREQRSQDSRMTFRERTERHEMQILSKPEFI
PNC assembly inh = High Content Assay for Compounds that inhibit the Assembly of the Perinucleolar Compartment. AID 2417, 2010. PC3M PTB-GFP, PNC prevalence imaging, 16 h; stronger effect = lower value. hit rate 3.1% among 140,000. activity change (PNC), negative = inhibition, % at 10 µM;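 active = readout at or below -70, meaning at least 70% loss of cells showing the perinucleolar compartment, a nuclear body marking cancer cells; inconclusive = readout between -30 and a set limit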;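 also: plate controls were DMSO wells for no effect and camptothecin positive control wells for full effect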
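Read-out is percentage of cells bearing a perinucleolar compartment, from automated 20x imaging of fixed, Hoechst-stained PC3M PTB-GFP cells. Cells were seeded 4 h, then exposed 16 h to compound (23 nl of library stock) in duplicate plates.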
HTT cytoprotect = qHTS Multiplex Assay to Identify Dual Action Probes in a Cell Model of Huntington: Cytoprotection (ATP) | PC12 HTT-Q103 induced, cytoprotection, ATP luminescence, 40 h | hit rate 0.14% among 230,000 | AID 1471, 2008 | Potency, µM (top dose mostly 56.4 µM), for the others: cytoprotection (ATP increase), most hits filed as activators; also: potency is read from the fitted curve at half-maximal effect; % of control where 0% means no effect; nearly all actives have a fitted effect of over 45% in size
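Huntington model: PC12 line, ecdysone-inducible HTTQ103 exon1–GFP, tebufenozide 100 nM. Test articles in a dose series. Endpoint luminescence from cellular ATP.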
* = called active by the depositor; ? = inconclusive; / = not tested or not shown; [ ] = dose if it differs, or a comment. A selection: hits, their analogues and other compounds. The true share with any hit is near 3.3%. Unless noted, calls follow the shape of the dose curve; as a rule, active = well fitted curve in the direction sought with a large enough effect; inconclusive = small, poorly fitted or top-dose-only effect, or another doubt; inactive = no such curve, though single readings can be large; an effect the other way counts as inactive or inconclusive.

SMILES	HttQ103 aggreg	IMPase cell inh	ALOX12 inhib	NPSR antag	PNC assembly inh	HTT cytoprotect
Cc1cccc(CNc2cc(-c3ccoc3)ncn2)c1	/	/	-21.0%	/	/	13.1%
CCOC(=O)C1CCN(C(=O)COc2ccc(Br)cc2)CC1	-11.9%	0.5	-4.4%	-9.2%[46.1 µM]	-96.9*	-9.8%[0.074 µM]
CCc1ccccc1NC(=O)c1noc(C(C)C)c1[N+](=O)[O-]	7.08µM*	/	/	-1.7%	/	-18.7%
Cc1[nH]ccc(=O)c1OCc1ccccc1	-19.7%	-0.6[1.84 µM]	0.4%	-3.4%[46.1 µM]	-110.7*	9.4%[10 µM]
O=C(CCl)Nc1cccc(S(=O)(=O)N2CCCCCC2)c1	10µM*	-5.3	2.7%	-8.1%[46.1 µM]	-7.4	30.7%[10 µM]
CC(C)(CC(=O)N1CCN(c2ccc(Cl)cc2)CC1)CC1=NS(=O)(=O)c2ccccc2N1	11.2µM*	11.9	-6.0%	-25.8%[46.1 µM]	-19.0	-45.9%
CCC1CCC(NC2CCCCNC2=O)CC1 (stereo not drawn)	?	7.1	-3.1%	0.1%[46.1 µM]	-107.1*	-1.2%
COc1ccc2c(c1OC)C(=O)OC2Nn1cncn1 (stereo not drawn)	?	3.1	4.0%	-15.4%[46.1 µM]	-93.8*	16.0%
CCN=c1scc(-c2ccccc2)n1/N=C/c1ccccn1	-29.9%	/	2.6%	-36.4%	-125.2*	-34.1%[10 µM]
COc1ccc(-c2nc(C#N)c(NCCc3ccccc3)o2)cc1	-15.9%	11.7	-7.7%	-24.7%[46.1 µM]	-100.0*	9.0%[10 µM]
O=C(CSc1nnnn1-c1ccccc1)Nc1nsc(-c2ccc(Cl)cc2)n1	-28.1%	5.4	-3.5%	-9.8%[46.1 µM]	?	4.7%[10 µM]
CCc1ccc(CN2CCN(C(=O)c3cccc(OC)c3OC)CC2)cc1	7.94µM*	-11.1	0.5%	15.8%[46.1 µM]	-100.0*	4.6%[10 µM]
C=C(C)C(O)/C=C/c1ccccc1OC (stereo not drawn)	/	/	/	/	/	-0.2%[10 µM]
O=C1CSC(c2ccco2)N1 (stereo not drawn)	3.9%	22.2	2.6%	3.6%[46.1 µM]	-10.6	-6.3%
CCOC(=O)N1CCN(c2ccc(N3C(=O)CCCC3=O)cc2[N+](=O)[O-])CC1	-10.0%	/	/	19.4%	/	-5.1%
COc1c(/C=N/NC(=O)c2ccncc2)c(CCN(C)C(C)=O)cc2c1OCO2	-7.3%[9.22 µM]	/	/	-9.3%	/	20.6%[10 µM]
COc1ccccc1N1CCN(CC(=O)NCC2CCCO2)CC1 (stereo not drawn)	1.6%	10.3	-11.0%	11.0%	-118.9*	13.5%[10 µM]
Cc1cc(C)n(C(=O)c2ccc(Cn3nc(C)c(Br)c3C)o2)n1	-9.9%	-3.6	-2.6%	12.6%[46.1 µM]	-100.0*	-1.2%[10 µM]
COCCCn1c(=N)c(S(=O)(=O)c2ccccc2)cc2c(=O)n3cc(C)ccc3nc21	/	13.0	/	/	/	/
COC(=O)NC(/C(C(=O)OC)=C(\C)NCc1ccccc1)c1ccc2ccccc2c1 (stereo not drawn)	/	/	/	/	/	-1.9%[10 µM]
CCCCCCCCCn1c2c(c(=N)c3c1CCC3)CCC2	1.26µM*	30.2	17.9%	7.94µM*	26.1	-51.7%[10 µM]
O=[N+]([O-])c1ccc2c(c1)c(S(=O)(=O)O)cc1nonc12	/	/	8.2%[11.4 µM]	/	/	0.1%[10 µM]
COc1ccc(C(C)(C)C)cc1NC(=O)Nc1ccc2c(c1)OCO2	17.8µM*	4.9	-5.3%	-59.0%	0.7	11.6%[10 µM]
CCN(CC)S(=O)(=O)c1ccc(OC)c(NC(=O)/C=C/c2ccco2)c1	?	/	/	-22.1%	/	35.0%[10 µM]
C=CCN=c1scc(-c2ccc(F)cc2)n1/N=C/c1ccccn1	-23.3%	25.3	-3.6%	3.5%	?	36.7%[10 µM]
SMILES	HttQ103 aggreg	IMPase cell inh	ALOX12 inhib	NPSR antag	PNC assembly inh	HTT cytoprotect
CC1(C)CC(=O)C(C=Nc2cc(C(=O)c3ccccc3)ccc2N)=C(O)C1	-4.4%	/	/	9.8%	/	-19.6%
COc1ccc(OC)c(NC(=O)Nc2c(C)n(C)n(-c3ccccc3)c2=O)c1	/	6.9	/	/	/	/
COC(=O)CC1c2ccccc2C=C(/C=C/c2ccc3c(c2)OCO3)N1C(=O)OC (stereo not drawn)	/	/	-10.7%[11.4 µM]	/	/	-0.6%[10 µM]
COCCN(CCOC)c1cc(C)c(C#N)c2nc3ccccc3n12	2.3%	-3.3	-1.6%	0.8%[46.1 µM]	-95.0*	2.3%
COc1ccc(C(=O)Oc2cc(N)n(S(=O)(=O)c3ccccc3)n2)cc1	?	/	/	18.0%	/	0.708µM*
CC1(C)CCC(NC(=O)[C@H](N)CCC(=O)O)CC1	/	-9.6	-4.5%	/	/	-8.0%[1.9 µM]
c1ccc(CNCCC(Cc2ccccc2)c2ccco2)cc1 (stereo not drawn)	-5.3%[9.22 µM]	/	/	-13.4%	/	2.9%[10 µM]
O=C(CSc1cccc[n+]1[O-])CSc1cccc[n+]1[O-]	-8.6%	/	/	-32.0%	/	?
O=C(c1cc2cc([N+](=O)[O-])ccc2oc1=O)N1CCN(c2ncccn2)CC1	0.708µM*	-0.4	-7.6%	-2.3%[46.1 µM]	79.9	?
Cc1nc(NC(=O)C2CC3CCCC(C2)C3=O)sc1C (stereo not drawn)	-22.4%	3.0	3.6%	-0.9%[46.1 µM]	-122.4*	-4.6%[0.074 µM]
CCCCCCCCCCCC(=O)OCC(O)C1OCC(O)C1O (stereo not drawn)	-5.2%	/	/	/	/	-8.5%
CCOC(=O)C1CCN(CC(O)COc2ccc(C(C)(C)CC)cc2)CC1 (stereo not drawn)	-2.1%	7.0	-9.2%	-2.2%[7.67 µM]	-80.6*	7.4%
COc1cc(C)c(S(=O)(=O)N2CCOCC2)cc1C	-6.4%	1.8	9.9%	-3.1%[46.1 µM]	-100.0*	-6.1%[10 µM]
COc1ccc(/C=C/C(=O)CC(O)(c2ccccc2)C(F)(F)F)cc1 (stereo not drawn)	12.7%	1.5	-0.4%	-14.7%[46.1 µM]	-100.0*	-1.0%[10 µM]
CN(C)c1ncc2nc(-c3cccs3)c(=O)n(C3CC3)c2n1	/	/	-4.8%	/	/	-16.9%
C=C(C)CSc1cc(C)c(C#N)c2nc3ccccc3n12	-1.4%	0.6	-20.6%	0.7%	-93.2*	20.1%[10 µM]
CCOC(=O)N1CCC(NC(=O)c2ccc(Cl)cc2)CC1	-27.6%[9.22 µM]	/	/	-3.1%	/	9.7%[10 µM]
CCOC(=O)c1c(-c2ccc(F)cc2)csc1NC(=O)c1c(-c2ccccc2)noc1C	-23.3%	7.9	-1.2%	-39.3%	?	-24.7%[10 µM]
